A short description of test [1]: APR_HepG2_CellCycleArrest_24hr: Apredica 24-hour HepG2 Assay for Cell Cycle Arrest (AID 2282905).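 Note: cell cycle arrest scored as ratio of 2N to 4N nuclear DNA content.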 Conditions: imaging, actives raise or lower the signal. The method, boiled down:
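Cell cycle arrest is scored from nuclear DNA content measured by high-content imaging of Hoechst 33342-stained HepG2 cells following 24-hour treatment at ten concentrations up to 200 uM, with DMSO as baseline.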

Test [2] can be described thus: APR_HepG2_StressKinase_1hr: Apredica 1-hour HepG2 Assay for Stress Kinase (AID 2282906). Conditions: HepG2 stress kinase (phospho-c-Jun) imaging, actives raise or lower the signal. A digest of the protocol: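 HepG2 cells dosed 0.39-200 uM (0.5% DMSO) for 1 h, then formaldehyde-fixed. Stress kinase read by phospho-c-Jun immunofluorescence using high-content imaging; bidirectional fit vs DMSO.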

Test [3] in a line: APR_HepG2_NuclearSize_24hr: Apredica 24-hour HepG2 Assay for Nuclear Size (AID 2282907). Conditions: high-content imaging, actives raise or lower the signal. The method, boiled down:
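Compounds in DMSO (final 0.5%) were added to human HepG2 hepatoma cells at ten concentrations up to 200 uM for 24 hr. Fixed nuclei were stained with Hoechst 33342, and nuclear diameter was quantified from automated images.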

A short description of test [4]: APR_HepG2_CellLoss_24hr: Apredica 24-hour HepG2 Assay for Cell Loss (AID 2282908). Conditions: high-content imaging. The method, boiled down:
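Cell number is quantified by fluorescence imaging of Hoechst 33342-stained nuclei following dosing at 0.39–200 uM in 0.5% DMSO. Curves are fitted in both directions from the DMSO baseline.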

Test [5] is described as follows: APR_HepG2_MicrotubuleCSK_24hr: Apredica 24-hour HepG2 Assay for Microtubule CSK Stabilty (AID 2282909). The following applies: HepG2 microtubule cytoskeleton imaging, actives raise or lower the signal. A digest of the protocol: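 Steps: dose HepG2 for 24 h (0.39–200 uM, 0.5% DMSO); fix 30 min in 3.7% formaldehyde at room temperature; permeabilize; stain alpha-tubulin 60 min; image microtubule cytoskeleton at 20x. Signal change fitted in both directions relative to DMSO.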

The nature of test [6]: APR_HepG2_MitoticArrest_24hr: Apredica 24-hour HepG2 Assay for Mitotic Arrest (AID 2282910). Conditions: high-content imaging, actives raise or lower the signal. The method, boiled down:
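HepG2 human liver cells were exposed to compounds at 0.39–200 uM (10 concentrations, duplicate) in 0.5% v/v DMSO for 24 hr, then fixed and immunostained for phospho-histone H3 with Hoechst 33342. Mitotic arrest came from HCS fluorescent imaging, fitted bidirectionally against DMSO.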

Test [7] is described as follows: APR_HepG2_MitoMembPot_24hr: Apredica 24-hour HepG2 Assay for Mitochondrial Membrane Potential (AID 2282911). The following applies: imaging, actives raise or lower the signal. A digest of the protocol: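 HepG2 human liver cells were exposed 24 hr to compounds at 0.39–200 uM (final DMSO 0.5% v/v) in duplicate. MitoTracker Red CMXRos (250 nM, 30 min) was loaded before formaldehyde fixation; fluorescence was imaged by ArrayScan HCS and fitted bidirectionally versus DMSO.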

Test [8] is described as follows: APR_HepG2_MitoMass_24hr: Apredica 24-hour HepG2 Assay for Mitochondrial Mass (AID 2282912). The following applies: high-content imaging, actives raise or lower the signal. The method, boiled down: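 The liver line HepG2 was dosed in duplicate across a 0.39–200 uM series, with final DMSO held at 0.5% v/v, and harvested at 24 hr. High-content imaging measured mitochondrial dye staining.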

Test [9] in a line: APR_HepG2_p53Act_24hr: Apredica 24-hour HepG2 Assay for p53 Activation (AID 2282913).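 Note: p53 protein immunofluorescence averaged per cell in HepG2 with Hoechst nuclei.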 Conditions: high-content imaging, actives raise or lower the signal. A digest of the protocol: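 HepG2 cells exposed 24 hr to compounds at 0.39–200 uM (10 concentrations, duplicate), final DMSO 0.5% v/v. After formaldehyde fixation and Triton permeabilization, p53 was immunolabeled (sheep anti-p53, Cy5 secondary) with Hoechst 33342 nuclear counterstain, then imaged by high-content fluorescence microscopy.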

Test [10] is described as follows: APR_HepG2_CellCycleArrest_72hr: Apredica 72-hour HepG2 Assay for Cell Cycle Arrest (AID 2282914). The following applies: high-content imaging, actives raise or lower the signal. The method, boiled down:
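HepG2 cells were exposed to compounds at 0.39–200 uM (0.5% v/v DMSO final, duplicates) for 72 hr, fixed in 3.7% formaldehyde, permeabilized and stained with Hoechst 33342. Nuclear DNA content was quantified by high-content imaging; gain or loss of signal was fitted bidirectionally against DMSO.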

A short description of test [11]: APR_HepG2_CellLoss_72hr: Apredica 72-hour HepG2 Assay for Cell Loss (AID 2282915). The following applies: high-content imaging. A digest of the protocol:
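HepG2 cells were exposed for 72 hr to compounds at 0.39–200 uM (ten concentrations, duplicate) in 0.5% v/v final DMSO. Nuclei were stained with Hoechst 33342 after 3.7% formaldehyde fixation, imaged at 20x, and counted; fits bidirectional versus DMSO.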

Test [12] in a line: APR_HepG2_P-H2AX_72hr: Apredica 72-hour HepG2 Assay for H2AX Phosphorylation (AID 2282916).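 Note: phospho-histone H2A.x immunostain intensity per cell marking DNA damage.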 The following applies: imaging, actives raise or lower the signal. A digest of the protocol:
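Following 72 hr treatment with 0.39–200 uM compound, HepG2 cells were formaldehyde-fixed, permeabilized and stained for phospho-H2A.x; signal was measured by high-content imaging and fitted bidirectionally against DMSO controls.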

Test [13] is described as follows: APR_HepG2_MitoticArrest_72hr: Apredica 72-hour HepG2 Assay for Mitotic Arrest (AID 2282918). Conditions: high-content imaging, actives raise or lower the signal. A digest of the protocol: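 HepG2 cells were exposed for 72 hr to compound at 0.39–200 uM (10 concentrations, duplicate) in 0.5% v/v DMSO, fixed in 3.7% formaldehyde, immunostained for phospho-histone H3 with Hoechst 33342 and imaged by high-content fluorescence; bidirectional fits versus DMSO.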

Test [14] can be described thus: APR_HepG2_MicrotubuleCSK_72hr: Apredica 72-hour HepG2 Assay for Microtubule CSK Stabilty (AID 2282919). The following applies: HepG2 microtubule cytoskeleton, high-content imaging, actives raise or lower the signal. A digest of the protocol: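 HepG2 human liver cells were dosed for 72 h at ten concentrations from 0.39 to 200 uM in duplicate (0.5% v/v DMSO final). Fixed, permeabilized cells were immunostained for alpha-tubulin (Cy5) with a Hoechst counterstain and imaged at 20x.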

Test [15] can be described thus: APR_HepG2_P-H2AX_24hr: Apredica 24-hour HepG2 Assay for H2AX Phosphorylation (AID 2282920). The following applies: high-content imaging, actives raise or lower the signal. A digest of the protocol: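 HepG2 human liver cells were exposed for 24 hr to compounds at 0.39–200 uM in duplicate, with 0.5% v/v DMSO final. Fixed cells were immunostained for phospho-histone H2A.x plus Hoechst 33342, imaged by HCS fluorescence, and fitted bidirectionally against DMSO.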

Test [16] is described as follows: APR_HepG2_StressKinase_24hr: Apredica 24-hour HepG2 Assay for Stress Kinase (AID 2282922). The following applies: HepG2 stress kinase (phospho-c-Jun) imaging, actives raise or lower the signal. A digest of the protocol:
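HepG2 cells exposed 24 hr to compound at 0.39–200 uM (10 concentrations, duplicate), 0.5% v/v DMSO final. Fixed in 3.7% formaldehyde, permeabilized with Triton X-100, immunolabeled for phospho-c-Jun with Hoechst 33342; HCS fluorescence imaging, bidirectional fit versus DMSO.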

Test [17] can be described thus: APR_HepG2_p53Act_72hr: Apredica 72-hour HepG2 Assay for p53 Activation (AID 2282923).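 Note: average cellular p53 protein immunofluorescence intensity in HepG2 cells.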 Conditions: high-content imaging, actives raise or lower the signal. The method, boiled down: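 HepG2 monolayers receive test compounds in duplicate at ten concentrations (0.39 through 200 uM) for 72 hr. They are then formaldehyde-fixed, antibody-labelled for p53, Hoechst-stained and imaged, with activity fitted bidirectionally versus DMSO.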

Test [18] can be described thus: APR_HepG2_MitoMass_72hr: Apredica 72-hour HepG2 Assay for Mitochondrial Mass (AID 2282924).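 Note: MitoTracker Red CMXRos stain intensity per cell imaged as mitochondrial mass.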 The following applies: high-content imaging, actives raise or lower the signal. A digest of the protocol: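 HepG2 cells were exposed for 72 hr to compounds at 0.39–200 uM (ten concentrations, duplicate, 0.5% v/v DMSO final). Live cells were stained with 250 nM MitoTracker Red CMXRos for 30 min, then fixed in 3.7% formaldehyde and imaged by HCS fluorescence.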

Test [19] is described as follows: APR_HepG2_MitoMembPot_72hr: Apredica 72-hour HepG2 Assay for Mitochondrial Membrane Potential (AID 2282917). Conditions: imaging, actives raise or lower the signal. The method, boiled down: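 HepG2 cells exposed 72 h to compounds at 0.39–200 uM (0.5% v/v DMSO, duplicates); MitoTracker Red CMXRos 250 nM loaded 30 min before 3.7% formaldehyde fixation, imaged by HCS fluorescence. Bidirectional fit versus DMSO.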

Test [20] can be described thus: APR_HepG2_StressKinase_72hr: Apredica 72-hour HepG2 Assay for Stress Kinase (AID 2282921). Conditions: HepG2 stress kinase (phospho-c-Jun) imaging, actives raise or lower the signal. The method, boiled down: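 Fluorescence intensity of Cy3-tagged anti-phospho-c-Jun antibody, quantified per cell from Hoechst-defined nuclei across six images per well, served as the read-out following 72 h exposure (0.39–200 uM, 0.5% v/v DMSO).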

The source made the active and inactive calls. Rule for the calls: active = hit-call score of the fitted dose curve at least 0.9, where 1 is the maximum; inactive = score below 0.9.

Broadly, the AC50 is the midpoint of the concentration-response curve, whichever way the signal moves.

For the compound `CCOC(=O)COc1cc(-n2ncc(C(F)(F)F)c(C)c2=O)c(F)cc1Cl`, the call in test [1], in test [2], in test [3], in test [4], in test [5] and in [6] was inactive. In addition, the call in test [7], in test [8], in test [9], in test [10], in test [11] and in [12] was inactive. Besides, the compound was classed as inactive in test [13], in [14], in test [15], in test [16], in test [17] and in test [18].

Consider `CCCN(CCC)C(=O)SCC`, for which the outcome in test [1], in [2], in [3], in test [4], in test [6] and in test [7] was inactive. Also, the result in [8], in [9], in [10], in test [11], in test [12] and in test [13] was inactive. The compound was classed as inactive in test [14], in [15], in test [16], in test [17] and in test [18].

As for `CCCOC(=O)c1ccc(C(=O)OCCC)nc1`, the outcome in test [1], in test [2], in [3], in [4], in test [5] and in test [6] was inactive. Also, the outcome in [7], in test [8], in test [9], in test [10], in [12] and in test [13] was inactive. The compound was classed as inactive in test [14], in test [15], in test [16], in [17] and in [18].

With `CCOC(=O)NCCOc1ccc(Oc2ccccc2)cc1`, the outcome in test [1], in [2], in [3], in test [4], in test [5] and in [6] was inactive. Also, the outcome in test [8], in test [9], in test [10], in [12], in [13] and in [15] was inactive. Also, the compound was called inactive in [16], in test [17] and in [18]. In addition, the AC50 in test [7] was 56.2 µM (active); in [19], 78.2 µM (active); in test [14] it was 79.4 µM (active).

For the compound `CCCCC(CC)CN1C(=O)C2C3C=CC(C3)C2C1=O` (stereo unspecified), the call in [1], in test [2], in test [3], in test [4], in [6] and in test [7] was inactive. Further, the compound was called inactive in test [8], in test [9], in test [10], in test [12], in test [19] and in [13]. Further, the compound was classed as inactive in test [15], in test [20], in test [16], in [17] and in [18]. Further, in test [14], the AC50 was 85.7 µM (active).

In the case of `CCN(CC)C(=O)c1cccc(C)c1`, the call in test [1], in test [2], in test [3], in test [4], in test [5] and in test [6] was inactive. Further, the call in [7], in test [8], in [10], in test [12], in test [13] and in [14] was inactive. Further, the outcome in test [15], in test [16] and in test [18] was inactive.

Turning to `COC(=O)c1cccc(C)c1S(=O)(=O)NC(=O)Nc1nc(OCC(F)(F)F)nc(N(C)C)n1`, the call in [1], in test [2], in [3], in [4], in test [6] and in test [7] was inactive. The outcome in [8], in [9], in test [10], in test [11], in test [12] and in test [13] was inactive. The result in test [14], in test [15], in [16], in test [17] and in test [18] was inactive. The AC50 in test [19] is 1.33 µM (active).

(Values after PubChem BioAssay (EPA / NIEHS).)
